What follows are sequences tested against BEST2 (assay: pooled miR-30 sensor sort-seq; sequence = guide strand). Settings: shRNA.
Work on TACGCTAATCCAGTCATAGTGA yielded a sensor-assay potency score (higher = more potent) of -0.195. Work on TAAATCACAAGCTTCTCGAAGT yielded a sensor-assay potency score (higher = more potent) of -0.564. Sequence ATAAATCACAAGCTTCTCGAAG has a sensor-assay potency score (higher = more potent) of -0.809.

Each sequence was assayed against BIRC8 in the same assay as above. Settings: shRNA.
TTCTTTTAGTTAGTGATGGTGT gave a sensor-assay potency score (higher = more potent) of 0.0164. Work on TTTACAAAGCTTCTCCTCTTGC yielded a sensor-assay potency score (higher = more potent) of -0.189. Sequence TTTCTTGGTAGTTTGTACCAGA has a sensor-assay potency score (higher = more potent) of -0.312. TAGATCTGCAACAAGAACCTCA showed a sensor-assay potency score (higher = more potent) of 0.199. Sequence TTTCTGTAGTGTCTTTCTGAGC has a sensor-assay potency score (higher = more potent) of -1.49. In the case of TTGCTTGAAATCAATAACCGCG, the sensor-assay potency score (higher = more potent) is reported as 0.0701. TTGTTAACGGAGTACATCCATG was tested, and the sensor-assay potency score (higher = more potent) was -1.22. Sequence TCGTATAGCTTCTTGTAGCATA has a sensor-assay potency score (higher = more potent) of -0.43. TTGAAATCAATAACCGCGCTGC showed a sensor-assay potency score (higher = more potent) of 1.02. Sequence TCTTCTAGCAGATATTTGCAAC has a sensor-assay potency score (higher = more potent) of -1.19. TGCAACAAGAACCTCAAGCGTT gave a sensor-assay potency score (higher = more potent) of -0.815. Sequence TAGTTTGTACCAGAGCTCCCTC has a sensor-assay potency score (higher = more potent) of -0.717.

These sequences were tested against BMPR1B in the same assay as above. Settings: shRNA.
Work on TATTGTTGACTGAGTCTTCTGG yielded a sensor-assay potency score (higher = more potent) of 0.00108. TCTGTGATTAGGTACAACTGGG was tested, and the sensor-assay potency score (higher = more potent) was 0.0109. In the case of TTTTACTTTTCAGATCTCGATG, the sensor-assay potency score (higher = more potent) is reported as -0.74. Work on TATTACATTCGTTCCTTTCTGT yielded a sensor-assay potency score (higher = more potent) of 0.878. TTCACCATCTGAATCTGCTTAG gave a sensor-assay potency score (higher = more potent) of -0.315. In the case of TCGTGAAACAATATCCGTCTGT, the sensor-assay potency score (higher = more potent) is reported as -0.0353. TGATATATTTCTGTCTCTCTGA showed a sensor-assay potency score (higher = more potent) of 0.214. For TTTCACCATCTGAATCTGCTTA, the sensor-assay potency score (higher = more potent) was -0.0649. TTCTGTTCAAGCTCTCGTCCAA was tested, and the sensor-assay potency score (higher = more potent) was -0.142. TAGGTCATGATAAGGAAGCTGG showed a sensor-assay potency score (higher = more potent) of -0.2. For TTGTTGACTGAGTCTTCTGGAC, the sensor-assay potency score (higher = more potent) was -0.721. With TTGAGTACTAAAGATTTCTGTG the sensor-assay potency score (higher = more potent) was 0.176. With TTGATCTTCTTTGATGAGGAAT the sensor-assay potency score (higher = more potent) was -1.13. In the case of TCATCCTCTTCTATCATCGTGA, the sensor-assay potency score (higher = more potent) is reported as 0.152. Work on TCTGTCTCTCTGAACCAGCTGG yielded a sensor-assay potency score (higher = more potent) of -0.359. With TCATCGTGAAACAATATCCGTC the sensor-assay potency score (higher = more potent) was -0.268. In the case of TTGATGCACACAATCTCCCTCA, the sensor-assay potency score (higher = more potent) is reported as -0.279. In the case of TATTCTTCCACTATACCTCCTG, the sensor-assay potency score (higher = more potent) is reported as 0.554. TTACATTCGTTCCTTTCTGTGC showed a sensor-assay potency score (higher = more potent) of -0.864. ATTTCTGTCTCTCTGAACCAGC was tested, and the sensor-assay potency score (higher = more potent) was -0.623. TAGGTCTTTATTACATTCGTTC gave a sensor-assay potency score (higher = more potent) of -0.881.

The sequences below were run against BOLA1 in the same assay as above. Settings: shRNA.
TGGGGGGCTAGTGTCCAGCTGA showed a sensor-assay potency score (higher = more potent) of -1.56. TCTCGTTGCGAAGCTCTAGCAC was tested, and the sensor-assay potency score (higher = more potent) was -0.674. TTCTTGTTCCCACCCAGGCATG was tested, and the sensor-assay potency score (higher = more potent) was -1.63. With TTGACCTGAAGCAAGTTGCTAT the sensor-assay potency score (higher = more potent) was -0.107.
Note: reference of the scale not given here.
